Data on 40 molecules can be found in PubChem BioAssay (NCI).

About 83,000 compounds went through this panel and 20% of them were active in at least one assay; those are over-represented in the sample as a whole.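 For each line, cells grew in 96-well plates with the test compound present at a single concentration for 48 hours.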 Unmarked numbers belong to inactive results. Activity calls are given as the source filed them. How the source made its calls: active means growth percent below 10; inactive means the rest.

The test concerns HL-60(TB) leukemia. Description: NCI-60 one-dose screen, 48 h (100 = growth as untreated, 0 = no growth, -100 = all killed). Particulars: 10 µM unless noted.
Turning to `CC(=O)O[C@H]1C(=O)[C@@]2(C)[C@H]([C@H](OC(=O)c3ccccc3)[C@]3(O)C[C@H](OC(=O)[C@H](OC(=O)CCC(=O)OC4CCC(S/N=C(N)/N=C(\N)N(C)C)CC4)[C@@H](NC(=O)c4ccccc4)c4ccccc4)C(C)=C1C3(C)C)[C@]1(OC(C)=O)CO[C@@H]1C[C@@H]2O` (stereo not given in full), the growth is 7.49% (active).
The value for `O=C(NCCOCCOCCOCCNC(=O)c1cc2c(o1)C(=O)c1ccccc1C2=O)NC12CC3CC(CC(C3)C1)C2` was 1.17% (active); that for `COc1cccc(NC(=O)OC(C)C)c1` was 72.7%; that for `COc1cc(C(=O)/C=C/c2cc(-c3ccc4c(c3)OCO4)n[nH]2)cc(OC)c1OC` was -16.6% (active).
Take `CC(Cl)(CCl)CS(=O)(=O)c1ccc(Cl)cc1` (stereo not given): the growth is 87.2%.
The value for `CC(CN1CCN(C)CC1)CN1c2ccccc2Sc2ccc(C(F)(F)F)cc21` (stereo not given) was 40.4%; that for `NC(N)=N/N=C(\N=Nc1ccccc1)c1ccc(Cl)cc1` was -8.35% (active); that for `Cl.Fc1c[c-]c(-c2ccccn2)c(F)c1.[Pt].c1ccc([PH+](C[PH+](c2ccccc2)c2ccccc2)c2ccccc2)cc1` was -33.7% (active).
On to `COc1cc2c(=O)n(C3CCCCCC3)c3c4cc[nH]c4ncc3c2cc1OC`, for which the growth is 74.1%.
To `COc1ccccc1-[n+]1cc(-c2ccc(-c3ccccc3)cc2)n2c1CCCCC2` belongs -27.7% (active).
Take `O=[N+]([O-])c1c(O)c(CNCCCO)cc(CNCCCO)c1O`: the growth is 75.8%.
In the case of `CC(C)C[C@H](NC(=O)Cn1ccc(Nc2ccccc2)cc1=O)B(O)O`, the growth is 2.13% (active).
With `O=c1cc(CSc2nnc(-c3ccccc3)n2-c2ccc(F)cc2)c2ccc3ccccc3c2o1`, the growth is 99.5%.
The value for `CCC(C)(c1cc(C(C)(C)C)c(O)c(C(C)(C)C)c1)c1cc(C(C)(C)C)c(O)c(C(C)(C)C)c1` was 99.3%.
With `CC(=O)Nc1c(C(=O)Nc2ccccc2)sc2nc3c(cc12)C(OC(C)=O)CCC3` (stereo not given), the growth is 18.6%.
The value for `O=c1ccc2nc(-c3ccccc3)nn(-c3ccccn3)c-2c1` was -28.1% (active).
To `CN1CCN(Cc2cc(NC(=O)c3cccc(C#Cc4cccc5[nH]nc(N)c45)c3)cc(C(F)(F)F)c2)CC1` belongs 0.0221% (active); to `COc1ccc(S(=O)(=O)NC2c3ccccc3CC2O)cc1OC` (stereo not given), 103%.
The value for `O=C(NNc1nc2cc(F)ccc2n2c(CN3CCOCC3)ccc12)c1ccccc1` was -1.51% (active); that for `NC(=O)NN=C(C1CC1)C1CC1` was 62.2%; that for `O=C(Nc1ccccc1[N+](=O)[O-])c1ccc(Cl)c(Cl)c1` was 90.2%.
Take `O=C1Nc2ccc(Cl)cc2/C1=N/N=C(c1ccccc1)c1ccccc1`: the growth was 91.4%.
To `CN(C)c1ccc(Cc2cc(-c3ccccc3)nn(C/C(=N/O)c3ccccc3)c2=O)cc1` belongs 54.3%; to `COc1nc2ccccc2cc1-c1nc2c(cnn2-c2ccc(Br)cc2)c(=O)[nH]1`, 8.57% (active); to `O=S(=O)(Nc1ccc2ccccc2c1)c1ccc(-c2cnc(C3CC3)o2)cc1`, -28% (active).
Turning to `CCCCOc1ccc(/C=N/Nc2cc(C)nc3ccc(Br)cc23)cc1`, the growth was 1.52% (active).
To `CCOC(=O)C1=C(C(F)(F)F)NC(=O)NC1CN1C(=O)c2ccccc2C1=O` (stereo not given) belongs 46.2%.
On to `CCC1=CCC[C@@]2(C)CCC[C@@]3(C)CCCC(C)(C)[C@]1([O-])[O+]32`, for which the growth was 107%.
The value for `CCN(CC)CC(O)c1cc(-c2ccc(Cl)cc2)nc2cc(Cl)ccc12` (stereo not given) was 17.9%.
The value for `O=c1cc(-c2ccccc2)[nH]c2c1CCCC2` was 19.1%; that for `O=C(Oc1cccc2ccccc12)Oc1cccc2ccccc12` was 88.4%.
To `CC(=O)n1nc(C(=O)OC(C)(C)c2ccccc2)c2ccccc21` belongs 97.5%; to `COc1cccc(NC(=O)Nc2ccc(Oc3ncnc4[nH]c(C)c(C)c34)cc2)c1`, 88.4%; to `CCOC(=O)c1sc(-c2ccc(OS(=O)(=O)c3cccs3)c(C=O)c2)nc1C`, -34.1% (active).
Take `CC/C(=N\Nc1nc2ccccc2n1C)c1ccccn1`: the growth is -29.4% (active).
To `N#Cc1cccc(NC(=O)c2cc(-c3ccc(F)cc3F)ccc2O)c1` belongs -19.1% (active); to `O=C1Nc2ccccc2/C1=C/C(=N/c1nnc(-c2ccc(Cl)cc2)s1)c1ccccc1`, -31.8% (active).
As to `CC(c1ccccc1)N(C)C` (stereo not given), the growth is 88.5%.
To `C#CCSc1nnnn1-c1ccccc1` belongs 92.7%; to `COc1ccc(C(=O)OC2C(OC3C(O)COC(O[C@H]4C[C@H]5[C@@H]6CC=C7C[C@@H](O)CC[C@]7(C)[C@H]6CC[C@]5(C)[C@H]4[C@H](C)C(=O)CCC(C)C)C3OC(N)=O)OCC(O)C2O)cc1` (stereo not given in full), -36.9% (active).
